Bioassay records as filed in PubChem.
Shown are actives, neighbours in structure and some others; about 4.6% of the full set was active somewhere.
FAS-TE inh: FAS thioesterase domain inhibitors, primary screen, biochemical, fluorescence intensity, uHTS. Fatty acid synthase (Homo sapiens), P49327. recombinant FAS-TE, OMFH fluorogenic substrate, fluorescence endpoint. inhibition, % at 15 µM. 360,000 compounds, 0.67% hits;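 active = compounds whose normalised, plate-corrected inhibition of enzyme fluorescence in the single-dose primary screen is 50% or more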;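 also: 0% = DMSO with enzyme and 100% = substrate without enzyme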
proKLK7 act: proKLK7 zymogen activators, primary screen, biochemical, fluorescence intensity; purified proKLK7, EDANS-DABCYL substrate fluorescence; 100% is mature enzyme control, 0% vehicle; activation, % at 7 µM; 370,000 compounds, 0.9% hits; AID 652039, 2013;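 active = activation above the mean of all tested compounds plus 3 SD, computed per campaign excluding outliers beyond control limits, cut at about 13% in these data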
ADAM10 inh: human ADAM10 inhibitors, primary screen, biochemical, QFRET, HTS. AID 720582, 2013. recombinant ADAM10, EDANS/DABCYL FRET peptide cleavage, 3 h. Disintegrin and metalloproteinase domain-containing protein 10 (Homo sapiens), O14672. 370,000 compounds, 0.62% hits. inhibition, % at 7 µM;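 active = inhibition above a per-campaign cutoff equal to the mean of compounds falling between control-based bounds plus 3 SD, cut at about 20% in these data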;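 also: 0% = DMSO wells while the 100% control is not disclosed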
ADAM17 inh: ADAM17 inhibitors, primary screen, biochemical, QFRET; Disintegrin and metalloproteinase domain-containing protein 17 (Homo sapiens), P78536; recombinant ADAM17, EDANS/DABCYL FRET peptide cleavage; inhibition, % at 6.95 µM; 370,000 compounds, 0.83% hits;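 active = inhibition above the mean of compounds lying between control limits plus 3 SD, set per campaign, cut at about 8.5% in these data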;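 also: 0% = DMSO-only wells as the low control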
Target sequence (P78536 215-824 limits assumed): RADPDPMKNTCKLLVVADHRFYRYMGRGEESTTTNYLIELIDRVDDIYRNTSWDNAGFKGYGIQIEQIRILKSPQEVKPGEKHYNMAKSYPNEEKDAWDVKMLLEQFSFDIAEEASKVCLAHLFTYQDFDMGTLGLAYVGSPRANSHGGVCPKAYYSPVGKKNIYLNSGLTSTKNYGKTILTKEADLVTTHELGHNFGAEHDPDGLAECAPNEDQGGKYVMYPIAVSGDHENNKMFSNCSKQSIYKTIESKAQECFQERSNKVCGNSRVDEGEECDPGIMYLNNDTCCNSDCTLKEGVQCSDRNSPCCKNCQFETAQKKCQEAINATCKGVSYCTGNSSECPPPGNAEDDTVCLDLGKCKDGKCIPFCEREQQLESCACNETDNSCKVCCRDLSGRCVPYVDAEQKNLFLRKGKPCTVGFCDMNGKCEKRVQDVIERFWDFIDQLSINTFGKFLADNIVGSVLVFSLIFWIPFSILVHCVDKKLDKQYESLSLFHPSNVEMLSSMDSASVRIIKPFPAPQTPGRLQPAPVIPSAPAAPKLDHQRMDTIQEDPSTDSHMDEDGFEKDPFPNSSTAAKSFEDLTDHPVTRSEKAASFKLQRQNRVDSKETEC
NR3A LBD binder: binders of NR3A ligand-binding domain, primary screen, biophysical, differential scanning fluorimetry, uHTS; NR3A LBD differential scanning fluorimetry, Tm shift; 0% = protein alone, 100% = glycine-bound protein; 340,000 compounds, 2.5% hits; AID 1259313, 2017; Glutamate receptor ionotropic, NMDA 3A (GRIN3A) ligand-binding domain; Tm shift relative to glycine control, % at 25 µM;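 active = melting temperature shift of at least 10% of the positive control shift, at one fixed dose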
FAS-TE inh conf: FAS thioesterase domain inhibitors, confirmation, biochemical, fluorescence intensity, single concentration. AID 624325, 2012. recombinant FAS-TE, OMFH fluorogenic substrate. inhibition, % at 15 µM. 2,300 compounds, 45% hits. shares compounds with FAS-TE inh;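 active = compounds inhibiting the enzyme by at least 50% at 15 µM in any one of the replicates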;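 also: 0% = enzyme with DMSO only and 100% = wells lacking enzyme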
* hit, by the source's call; i = inactive; · = not tested or not shown.

SMILES	FAS-TE inh	proKLK7 act	ADAM10 inh	ADAM17 inh	NR3A LBD binder	FAS-TE inh conf
C=CCC[C@@H](Cc1ccc(F)cc1)C(=O)OC[C@H](C)NC(=O)[C@H](CC=C)CC(=O)N(CCO)Cc1ccccc1	23.3	0.1	4.2	-0.8	-1.3	·
Cn1c(N/N=C/c2cccs2)cc(=O)n(C)c1=O	-2.4	2.4	-90.8	-30.8	-1.4	·
COc1cccc2oc3cc(C#CC4(O)CCCCC4)ccc3c(=O)c12	-0.3	-17.3	-248.1	-64.6	-4.7	·
Cc1nn(Cc2ccc(Cl)cc2Cl)c(C)c1NC(=O)c1ccc(COc2cc(Cl)ccc2Cl)o1	17.0	-0.5	-3.2	-1.9	1.8	·
CCCCCCN1CCN(C2CN(Cc3cn(Cc4ccc(C(F)(F)F)cc4)nn3)S(=O)(=O)C2)CC1 (stereo unspecified)	·	0.0	-0.6	3.0	·	·
COC(=O)c1cc(C(=O)OCC(=O)NCc2cccs2)cc([N+](=O)[O-])c1	64.3*	-0.2	-2.3	-5.4	0.3	45.3
COc1ccccc1NS(=O)(=O)c1cccc(C(=O)N/N=C/c2c(C)nn(-c3ccccc3)c2N2CCCC2)c1	61.7*	-2.8	11.3	7.1	-8.7	15.1
CCOC(=O)N[C@@H](Cc1cccnc1)C(=O)N1CCC[C@H]1C(=O)NC1CCCC1	·	0.1	-12.4	-7.6	·	·
C[C@@H]1CN([C@@H](C)CO)C(=O)c2cc(NC(=O)C3CCCCC3)ccc2O[C@@H](C)CCCCO[C@H]1CN(C)S(=O)(=O)c1ccc(Cl)cc1	81.0*	-0.2	15.6	6.5	·	8.3
CCCCCn1c(CN2CCN(c3cccc(Cl)c3)CC2)nc2c1c(=O)n(C)c(=O)n2C	79.0*	-0.1	-2.1	-1.3	-5.2	35.3*
O=C(COC(=O)c1cc([N+](=O)[O-])ccc1N1CCOCC1)NCc1ccccc1	83.3*	0.3	-4.9	-0.6	·	90.4*
Cc1[nH]c2ccccc2c1C(=O)COC(=O)C1CC(=O)N(Cc2ccccc2)C1 (stereo unspecified)	-1.4	-0.4	7.5	-0.8	-0.9	·
O=C(CC1C[C@H](C(=O)N2CCCCC2)[C@@]2(CCc3ccccc3)c3[nH]c4ccccc4c3CCN2C1=O)NCc1cccc(C(F)(F)F)c1 (stereo partly specified)	53.9*	0.1	-13.9	-3.5	3.7	29.2
CCN(CC)C(=O)C1CCCN(c2ccc([N+](=O)[O-])cc2/C=N/NC(=O)c2cccc(O)c2)C1 (stereo unspecified)	66.1*	0.3	12.7	-1.1	-6.0	67.7*
O=c1c2ccccc2oc2cc(C#CC3(O)CCCCC3)ccc12	54.9*	-0.2	-29.2	4.7	-20.2	36.2
COc1cccc(-n2nnc(S(=O)(=O)c3ccc(C)cc3)c2N)c1	3.6	0.3	4.2	-5.4	0.9	·
CCCCOCCCNC(=O)C[C@@H]1C(=O)N(CCc2ccc(Cl)cc2)C2=CCCCC[C@]21C(=O)OC	·	0.5	4.7	2.1	·	·
COc1ccc(-c2coc3cc(OC)ccc3c2=O)cc1	-0.5	0.4	-15.5	1.0	-0.5	·
CC1CCCCN1C(=O)COC(=O)c1cc([N+](=O)[O-])ccc1N1CCOCC1 (stereo unspecified)	53.7*	0.1	0.9	0.7	0.9	56.9*
Cc1ccc2c(C)nc(/N=C(\N)NC(=O)N3c4ccccc4Sc4ccccc43)nc2c1	63.6*	0.4	-12.8	-5.0	-0.2	3.9
CC(=O)N(C1CC(C)C(C#N)(C#N)C1(C#N)C#N)N(C)C (stereo unspecified)	54.2*	0.2	4.1	-1.2	-0.6	62.7*
COc1cc2sc(-c3ccc(S(C)(=O)=O)cc3)c(-c3ccc4c(c3)OCO4)c2cc1OC	80.5*	-25.7	-87.1	-17.9	-1.4	27.9
O=C(O)COc1ccccc1C=NNc1ccc([N+](=O)[O-])cc1S(=O)(=O)Nc1ccc(Cl)cc1	50.1*	0.9	-7.7	-6.7	24.4*	61.9*
COc1ccc(C(C(=O)NC2CCCC2)N(C(=O)c2snc(-c3ccc(F)cc3)c2N)c2ccc(OC)cc2)cc1 (stereo unspecified)	59.4*	-3.0	-32.9	-8.7	-1.9	27.5
Cc1ccc(S(=O)(=O)N2CCN(C(=O)COC(=O)c3cc([N+](=O)[O-])ccc3NCCO)CC2)c(C)c1	71.0*	0.7	-4.9	-1.9	-7.2	73.7*
SMILES	FAS-TE inh	proKLK7 act	ADAM10 inh	ADAM17 inh	NR3A LBD binder	FAS-TE inh conf
CC(=O)NC(C)C(=O)N1CCCC1C(=O)N1CCCC1C(=O)NC(C)C(=O)NC1C(=O)NC(CC(C)C)C(=O)NC2CCCCNC(=O)CCC(C(=O)NC(Cc3ccc(O)cc3)C(=O)O)NC(=O)C3CCC(=O)OCC(NC(=O)C4CCCN4C(=O)C(Cc4c[nH]c5ccccc45)NC2=O)C(=O)NC(CC(=O)OC1C)C(=O)NC(Cc1c[nH]c2ccccc12)C(=O)N3 (stereo unspecified)	·	0.1	-2.1	-5.3	·	·
CC[C@@]1(c2cccc(C)c2)C(=O)N(C(=O)OC)N1C(=O)OC	79.2*	-0.2	-2.7	-6.2	0.6	70.5*
C=CC[C@@H]1NN2C(=O)[C@@H](CCCC)[C@@H]3c4cc5ccccc5cc4C=NN3[C@@H]2c2cc3ccccc3cc21	·	-6.7	-13.0	-2.1	·	·
Cc1ccc(S(=O)(=O)N(C)C[C@H]2OCCCC[C@H](C)Oc3ccc(NC(=O)Nc4cccc5ccccc45)cc3C(=O)N([C@@H](C)CO)C[C@H]2C)cc1	82.4*	-8.0	-96.3	-25.1	·	5.8
O=C(CCCCCn1c(=S)[nH]c2ccc(N3CCOCC3)cc2c1=O)NCc1ccccc1	-1.2	-2.0	-79.2	-18.3	-2.2	·
COc1ccc2c(c1)c1ncn(CCc3ccccc3)c(=O)c1n2C	13.1	-6.1	i	i	3.0	·
Cc1cc(=O)n2[nH]c(-c3ccc(C(C)(C)C)cc3)cc2n1	63.1*	-1.4	-23.8	-9.2	0.8	44.3*
O=C1C[C@H](c2ccc3ccccc3c2)N=C2N1/C(=C\c1ccccc1)[C@@H](c1ccccc1C(F)(F)F)N2Cc1ccc2c(c1)OCO2	·	·	2.4	3.5	·	·
COc1ccccc1NS(=O)(=O)c1ccc(NN=C2CCCC2)c([N+](=O)[O-])c1	31.6	0.5	10.6	3.4	-8.1	·
Cc1ccc(S(=O)(=O)c2cn(Cc3ccc(F)cc3)c3cc4c(cc3c2=O)OCO4)cc1	58.4*	-5.0	-29.1	-9.7	-2.5	20.0
CCC(=O)c1cc2c(C)cc(=O)oc2c(C)c1O	0.5	-1.0	-24.5	-7.6	-4.7	·
COc1ccc(C(=O)N2CC(c3ccccc3)CC2=O)cc1 (stereo unspecified)	-3.1	-0.8	1.8	-3.5	2.0	·
Cc1ccc(S(=O)(=O)N2OC(c3ccccc3)C[C@H]2CC=C(c2ccccc2)c2ccccc2)cc1 (stereo partly specified)	·	·	0.6	-1.2	·	·
CCCCn1c(CN2CCN(c3cccc(Cl)c3)CC2)nc2c1c(=O)n(C)c(=O)n2C	70.7*	-0.1	7.1	3.9	-2.0	54.4*
O=C(Nc1ccccc1)c1ccc(-c2ccc([N+](=O)[O-])cc2)o1	23.3	-3.6	-3.8	1.1	6.3	·
COc1ccc(NC(=O)Nc2ccc3c(c2)N(C)C(=O)CS3)cc1OC	2.8	0.3	-11.4	-3.1	8.5	·
COc1ccc(C=C2SC(=S)NC2=O)cc1	8.8	0.3	-6.8	3.7	-0.6	·
